Records with an inconclusive call do not appear. A call without a number means that no potency is given here. Active and inactive are the calls of the source. Unless noted, calls come from the whole dose curve; as a rule, active = well fitted curve in the direction sought with a large enough effect in the repeat runs; inconclusive = weak or mixed curves; inactive = no such curve, though single readings can be large; an effect the other way counts as inactive or inconclusive.
Assays:
[1] = qHTS assay for small molecules that induce genotoxicity in human embryonic kidney cells expressing luciferase-tagged ATAD5 (AID 651632); note: nearly all actives have a fitted effect of over 15% in size; note: potency is the fitted concentration of half-maximal effect
How it was run: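 Quantitative HTS in HEK293T expressing luciferase-tagged ATAD5, whose levels rise upon DNA damage. Exposure ran 16 hr at 37C and 5% CO2, with luminescence read 30 min after Amplite addition at room temperature.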

[2] = qHTS assay for small molecules that induce genotoxicity in human embryonic kidney cells expressing luciferase-tagged ATAD5 - cell viability (AID 651634; calls by dose curve; note: nearly all actives have a fitted effect of over 25% in size; note: potency is the fitted concentration of half-maximal effect)
How it was run: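 After 15.5 hr incubation with compound at 37C, 5% CO2, HEK293T ATAD5-luciferase cells received CellTiter-Fluor reagent; fluorescence intensity was quantified following 30 min at 37C.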

[3] = qHTS assay for small molecule disruptors of the mitochondrial membrane potential - cell viability (AID 720634; calls by dose curve; note: nearly all actives have a fitted effect of over 20% in size; note: potency is the fitted concentration of half-maximal effect)
How it was run: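 ATP-based luminescent viability readout (CellTiter-Glo, 30 min, room temperature) in HepG2 cells multiplexed with the m-MPI membrane potential dye; compound exposure lasted 1 hr at 37 C.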

[4] = qHTS assay to test for compound auto fluorescence at 535 nm (green) in HepG2 cells (AID 720675)
[5] = qHTS assay to test for compound auto fluorescence at 590 nm (red) in HEK293 cells (AID 720679)
How it was run: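 Red autofluorescence, HEK293 cells: 2,000 cells/well; attach 4-5 hr 37C; add 23 nL cpd or DMSO; incubate o/n 37C 5% CO2; read Ex540/Em590; Rose Bengal sodium reference.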

[6] = qHTS assay to test for compound auto fluorescence at 535 nm (green) in HEK293 cells (AID 720680)
[7] = qHTS assay to test for compound auto fluorescence at 590 nm (red) in HepG2 cell free culture (AID 720684)
How it was run: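 Rose Bengal sodium served as the reference for red signal. Test compounds were dispensed into serum-containing MEM (10% FBS) without cells, and plates were read at 540/590 nm.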

[8] = qHTS assay to test for compound auto fluorescence at 460 nm (blue) in HepG2 cell free culture (AID 720685)
How it was run: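 Cell-free plates of MEM plus 10% FBS received 23 nL compound or DMSO vehicle; blue-channel (405/460 nm) intensity scored against triamterene as reference fluorophore.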

[9] = qHTS assay to test for compound auto fluorescence at 535 nm (green) in HepG2 cell free culture (AID 720686)
[10] = qHTS assay to identify small molecule antagonists of the glucocorticoid receptor (GR) signaling pathway - cell viability counter screen (AID 720693); note: nearly all actives have a fitted effect of over 55% in size; note: potency is the fitted concentration of half-maximal effect
[11] = qHTS assay to identify small molecule antagonists of the androgen receptor (AR) signaling pathway using the MDA cell line - cell viability counter screen (AID 743041; note: nearly all actives have a fitted effect of over 45% in size; note: potency is the fitted concentration of half-maximal effect)
How it was run: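 Cytotoxicity counter screen: MDA-kb2 AR-luc cells, compound + R1881, 16 h, 37C, 0% CO2; CellTiter-Fluor added at 15.5 h, fluorescence read after 30 min.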

[12] = qHTS assay to identify small molecule antagonists of the thyroid receptor (TR) signaling pathway - cell viability counter screen (AID 743064); note: nearly all actives have a fitted effect of over 50% in size; note: potency is the fitted concentration of half-maximal effect
How it was run: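 Fluorescence from CellTiter-Fluor, added after 23.5 h exposure at 37 °C, reported viability of GH3.TRE-Luc cells co-treated with compound and 1 nM T3. Measured in the same wells as the luciferase TR readout.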

[13] = qHTS assay to identify small molecule antagonists of the thyroid receptor (TR) signaling pathway (AID 743065); note: nearly all actives have a fitted effect of over 55% in size; note: potency is the fitted concentration of half-maximal effect
How it was run: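 GH3.TRE-Luc rat pituitary cells (two TREs driving luciferase) were dosed with compound, then stimulated with 1 nM T3 (final) for 23.5 h at 37 C. ONE-Glo luminescence was the read-out, with CellTiter-Fluor fluorescence as the cytotoxicity counter-screen.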

[14] = test system: thyroid hormone receptor (rat, GH3 cells); assay: qHTS assay to identify small molecule agonists of the thyroid receptor (TR) signaling pathway (AID 743066; calls by dose curve)
[15] = qHTS assay to identify small molecule antagonists of the estrogen receptor alpha (ER-alpha) signaling pathway using the BG1 cell line - cell viability counter screen (AID 743081);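 note: compound given together with 17beta-estradiol as the ER stimulus; nearly all actives have a fitted effect of over 45% in size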; note: potency is the fitted concentration of half-maximal effect
Aromatase (Homo sapiens) = Aromatase (Homo sapiens) (UniProt P11511); assay: qHTS assay to identify aromatase inhibitors (AID 743083); note: nearly all actives have a fitted effect of over 55% in size; note: potency is the fitted concentration of half-maximal effect
Sequence of Aromatase (Homo sapiens) (P11511 whole entry, looked up): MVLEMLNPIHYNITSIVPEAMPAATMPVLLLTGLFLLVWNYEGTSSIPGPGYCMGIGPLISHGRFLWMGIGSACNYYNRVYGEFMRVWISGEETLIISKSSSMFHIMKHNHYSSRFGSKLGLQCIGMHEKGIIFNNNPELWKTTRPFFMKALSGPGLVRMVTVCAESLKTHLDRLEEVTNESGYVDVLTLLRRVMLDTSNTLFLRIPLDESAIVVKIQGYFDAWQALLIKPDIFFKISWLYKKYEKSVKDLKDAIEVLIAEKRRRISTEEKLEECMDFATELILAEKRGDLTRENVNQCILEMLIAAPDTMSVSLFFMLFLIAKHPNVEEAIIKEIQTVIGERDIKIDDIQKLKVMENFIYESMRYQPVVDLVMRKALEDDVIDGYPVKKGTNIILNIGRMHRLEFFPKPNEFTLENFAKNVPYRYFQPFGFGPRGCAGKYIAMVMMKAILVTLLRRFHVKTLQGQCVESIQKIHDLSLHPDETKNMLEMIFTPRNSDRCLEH

[16] = qHTS assay to identify aromatase inhibitors - cell viability counter screen (AID 743084);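 note: cells stimulated with testosterone during compound exposure; nearly all actives have a fitted effect of over 55% in size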; note: potency is the fitted concentration of half-maximal effect
[17] = qHTS assay to identify small molecule that activate the aryl hydrocarbon receptor (AhR) signaling pathway - cell viability counter screen (AID 743086); note: nearly all actives have a fitted effect of over 45% in size; note: potency is the fitted concentration of half-maximal effect
How it was run: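 HepG2-AhR-luc (HG2L7.5c1) cells, 4000/well, treated 24 h at 37 C with compound; viability measured as CellTiter-Fluor fluorescence after 30 min in the same wells as the luciferase read.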

[18] = qHTS assay to identify small molecule phospholipidosis (PLD) inducers (AID 1259344; active = well fitted curve in the direction sought with a large enough effect; an effect the other way counts as inactive or inconclusive)
How it was run: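 Read-out is LipidTOX Red fluorescence (ex 595/em 615) imaged in HepG2 cells after 24 h compound exposure at 37 C, with Hoechst nuclear counterstain (ex 352/em 461) allowing per-cell normalisation.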

[19] = qHTS assay to identify small molecule antagonists of the estrogen receptor alpha (ER-alpha) signaling pathway - cell viability counter screen (AID 743074; calls by dose curve;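 note: HEK293 cells carrying ER-alpha-UAS-bla reporter stimulated with 17beta-estradiol; nearly all actives have a fitted effect of over 45% in size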; note: potency is the fitted concentration of half-maximal effect)

Compound	Potency [1]	Potency [2]	Potency [3]	Potency [4]	outcome [5]	Potency [6]	outcome [7]	Potency [8]	Potency [9]	Potency [10]	Potency [11]	Potency [12]	Potency [13]	Potency [14]	Potency [15]	Potency (Aromatase (Homo sapiens))	Potency [16]	Potency [17]	Potency [18]	Potency [19]
C[C@]12CCC(=O)C=C1C=C[C@@H]1[C@@H]2CC[C@@]2(C)[C@H]1CC[C@@]2(O)CCC(=O)O	inactive	inactive	inactive	inactive	inactive	inactive	inactive	inactive	inactive	inactive	inactive	inactive	inactive	inactive	inactive	inactive	inactive	inactive	inactive	–
[S]=[Sb](=[S])[S][Sb](=[S])=[S]	inactive	inactive	inactive	inactive	inactive	inactive	inactive	inactive	inactive	inactive	inactive	inactive	inactive	inactive	inactive	inactive	inactive	inactive	inactive	inactive
O=C1Nc2ccc(Cl)cc2C(c2ccccc2Cl)=NC1O (stereo not drawn)	inactive	inactive	inactive	inactive	inactive	inactive	inactive	inactive	inactive	inactive	inactive	inactive	inactive	inactive	inactive	inactive	inactive	inactive	inactive	inactive
[H+].[H+].[Hg+2].[O-]B([O-])[O-].[c-]1ccccc1	–	9.44 µM (active)	13.3 µM (active)	inactive	inactive	inactive	inactive	inactive	inactive	2.68 µM (active)	13.3 µM (active)	1.06 µM (active)	0.596 µM (active)	–	5.31 µM (active)	7.5 µM (active)	10.6 µM (active)	21.1 µM (active)	inactive	6.01 µM (active)
CC[N+](C)(CC)CCOC(=O)C(O)(c1ccccc1)c1ccccc1	inactive	inactive	inactive	inactive	inactive	inactive	inactive	inactive	inactive	inactive	inactive	inactive	inactive	inactive	inactive	inactive	inactive	inactive	inactive	inactive
COC(=O)[C@@H]1[C@H]2CC[C@@H](C[C@H]1OC(=O)c1ccccc1)N2C	inactive	inactive	inactive	inactive	inactive	inactive	inactive	inactive	inactive	inactive	inactive	inactive	inactive	inactive	inactive	inactive	inactive	inactive	inactive	inactive
CCCCNCC(O)c1ccc(O)cc1 (stereo not drawn)	inactive	inactive	inactive	inactive	inactive	inactive	inactive	inactive	inactive	inactive	inactive	inactive	inactive	inactive	inactive	–	–	inactive	inactive	inactive
C[N+]1([O-])[C@@H]2CC(OC(=O)[C@H](CO)c3ccccc3)C[C@H]1[C@@H]1O[C@@H]12 (stereo partly drawn)	inactive	inactive	inactive	inactive	inactive	inactive	inactive	inactive	inactive	inactive	inactive	inactive	inactive	inactive	inactive	inactive	inactive	inactive	inactive	inactive
Cc1cccc(C(C)c2cnc[nH]2)c1C (stereo not drawn)	–	inactive	inactive	inactive	inactive	inactive	inactive	inactive	inactive	inactive	inactive	inactive	inactive	inactive	inactive	29.8 µM (active)	inactive	inactive	inactive	inactive
C=CC[C@]1(O)CC[C@H]2[C@@H]3CCC4=CCCC[C@@H]4[C@H]3CC[C@@]21C	inactive	inactive	inactive	inactive	inactive	inactive	inactive	inactive	inactive	inactive	inactive	–	–	–	inactive	–	inactive	inactive	inactive	inactive
C[C@H]1CC[C@]2(NC1)O[C@H]1C[C@H]3[C@@H]4CC[C@H]5C[C@@H](O[C@@H]6O[C@H](CO)[C@H](O[C@@H]7O[C@H](CO)[C@@H](O)[C@H](O[C@@H]8OC[C@@H](O)[C@H](O)[C@H]8O)[C@H]7O[C@@H]7O[C@H](CO)[C@@H](O)[C@H](O)[C@H]7O)[C@H](O)[C@H]6O)CC[C@]5(C)[C@H]4CC[C@]3(C)[C@H]1[C@@H]2C	1.33 µM (active)	7.5 µM (active)	3.35 µM (active)	inactive	inactive	inactive	inactive	inactive	inactive	2.39 µM (active)	6.68 µM (active)	2.37 µM (active)	2.37 µM (active)	–	–	3.35 µM (active)	5.96 µM (active)	5.96 µM (active)	inactive	10.7 µM (active)
C=CCN(C1=NCCN1)c1c(Cl)cccc1Cl	inactive	inactive	inactive	inactive	inactive	inactive	inactive	inactive	inactive	inactive	inactive	inactive	inactive	inactive	inactive	inactive	inactive	inactive	inactive	inactive
CNC1(c2ccccc2Cl)CCCCC1=O (stereo not drawn)	inactive	inactive	inactive	inactive	inactive	inactive	inactive	inactive	inactive	inactive	inactive	inactive	inactive	inactive	inactive	inactive	inactive	inactive	inactive	inactive

— PubChem BioAssay (Tox21)
